For one assay, the system named is EPHA1. The settings on record: concentration: 1 μM,replicates: in singlicate; n = 1.
As for `CS(=O)c1ccc(-c2coc3ccc(-c4n[nH]c(=O)o4)cc23)cc1` (centres unmarked), the “%Inh” value is listed as 0%.

As for `Cc1ccc(Nc2ccnc(Nc3ccc4c(c3)CS(=O)(=O)C4)n2)cc1O.Cl` [GW579362], the “%Inh” value was found to be 91.3%.

With `CS(=O)(=O)Nc1ccc(-c2ccnc3[nH]ccc23)cc1` [GSK993273], the “%Inh” value is given as 19%.

Regarding `COc1cc(Nc2nccc(N3CCC(NC(=O)c4cccc(C#N)c4)C3)n2)cc(OC)c1OC` (centres unmarked) [GSK1379751], the “%Inh” value worked out at 11%.

Consider `O=c1[nH]cc(-c2ccc(O)cc2)c2sc(-c3ccncc3)cc12` [GSK1033723], for which the “%Inh” value came out at 8%.

As to `COc1cccc(CNC(=O)NC2CCN(c3ccnc(Nc4cc(OC)c(OC)c(OC)c4)n3)C2)c1` (centres unmarked) [GSK1379765], the “%Inh” value stood at 11%.

`O=C1NCCc2[nH]c(-c3ccncc3)cc21`: the “%Inh” value is listed as 2%.

With `O=C(Nc1ccc(Oc2ccc3nc(NC(=O)C4CC4)cn3n2)c(F)c1)c1cccn(-c2ccccc2)c1=O`, the “%Inh” value amounted to 51%.

On to `COC(=O)c1cccc(NC(=O)NC2CCN(c3ccnc(NCc4ccc(F)cc4)n3)CC2)c1` [GSK1379860], for which the “%Inh” value was 0%.

On to `Nc1nccc(-c2ccc3c(N)n[nH]c3c2)n1` [GSK1034945], for which the “%Inh” value is 11%.

As for `CC(C(=O)NC1CCN(c2ccnc(Nc3ccc(F)cc3)n2)C1)c1ccc(Cl)cc1` (centres unmarked) [GSK1379713], the “%Inh” value turned out to be 0%.

Regarding `Cc1ccc(C(=O)Nc2ccc(Oc3ccc4nc(NC(=O)C5CC5)cn4c3)c(F)c2)c(=O)n1-c1ccccc1`, the “%Inh” value is given as 91.8%.

Regarding `OCCn1cc(-c2cnc3nnn(Cc4ccc5ncccc5c4)c3n2)cn1`, the “%Inh” value is 0%.

As for `CN1CCN(CCNc2nc3cc(Oc4ccc(NC(=O)Nc5cc(C(F)(F)F)ccc5F)cc4)ccc3[nH]2)CC1.Cl.Cl` [GW768504], the “%Inh” value was found to be 0%.

For `CCn1c(-c2nonc2N)nc2cncc(CNC3CCNCC3)c21.Cl` [SB-747651], the “%Inh” value was determined as 6%.

On to `FC(F)(F)c1cc(Br)cc(Nc2nccc(-c3cnn4ncccc34)n2)c1` [GW810578], for which the “%Inh” value turned out to be 11%.

As to `Cn1ccc2ncnc(Oc3ccc(NC(=O)Nc4cncc(C(F)(F)F)c4)c(Cl)c3)c21`, the “%Inh” value was found to be 17%.

Regarding `O=C(Nc1n[nH]c2cc(-c3ccco3)ccc12)C1CC1` [SB-737447], the “%Inh” value came out at 0%.

Turning to `CN(c1ccc2c(c1)nc(NCc1ccc(F)cc1)n2C)c1ccnc(Nc2ccc(CS(C)(=O)=O)cc2)n1.Cl` [GW813244], the “%Inh” value was found to be 0%.

For the compound `COc1cccc(OC)c1C(=O)Nc1cccc(-c2nn3ccccc3c2-c2ccnc(Nc3cccc(F)c3)n2)c1` [GSK361065], the “%Inh” value was 4%.

Consider `CCN1CCN(CCCC(=O)Nc2n[nH]c3nc(-c4ccc(O)cc4)c(Br)cc23)CC1` [SB-731579], for which the “%Inh” value worked out at 0%.

`Cn1cc(-c2cccc3c(N)c(C(N)=O)nnc23)cn1`: the “%Inh” value is 0%.

Take `O=C(Nc1cccc(C(F)(F)F)c1)c1cccc(Oc2ccc3nccn3n2)c1`: the “%Inh” value is listed as 7%.

In the case of `Cn1ccc2ncnc(Oc3ccc(NC(=O)Nc4cnn(C(C)(C)C)c4)c(Cl)c3)c21`, the “%Inh” value is listed as 0%.

With `COc1ccc(Nc2nccc(N3CCC(NC(=O)c4cccc(C#N)c4)C3)n2)cc1` (centres unmarked) [GSK1379730], the “%Inh” value is 27%.

Consider `CC(C)S(=O)(=O)N1CCN(Cc2ccc3c(c2)nc(NC(=O)c2ccsc2)n3C[C@H](O)c2ccccc2)CC1` [GW635815], for which the “%Inh” value amounted to 0%.

Regarding `Cn1ccc2ncnc(Oc3ccc(NC(=O)Nc4cccc(C(F)(F)F)c4)c(F)c3)c21`, the “%Inh” value amounted to 51%.

For `Cc1ccc2c(-c3ccnc(Nc4ccc(C(F)(F)F)cc4)n3)cnn2n1` [GW819776], the “%Inh” value was 0%.

As to `c1ccc(Oc2ccc(Nc3ccnc4ccc(-c5ccccn5)cc34)cc2)cc1` [GW407034], the “%Inh” value came to 31%.

As for `COc1cc2ncn(-c3cc(OCC4CCCCC4)c(C(N)=O)s3)c2cc1OC` [GSK204559], the “%Inh” value worked out at 3%.

On to `Cl.Nc1n[nH]c2cc(-c3ccccn3)ccc12` [GSK2189892], for which the “%Inh” value is listed as 7%.

In the case of `CNC(=O)c1ccccc1Nc1nc(Nc2cccc(CS(C)(=O)=O)c2)ncc1C.O=CO` [GSK1520489], the “%Inh” value was 99.6%.

With `CN1CCN(CCCNc2nccc(-c3c(-c4ccc(F)cc4)nn4cc(C(N)=O)ccc34)n2)CC1` [GW622475], the “%Inh” value turned out to be 51%.

Turning to `CC(C)c1nc(-c2cccc(NS(=O)(=O)c3ccccc3)c2)c(-c2ccnc(Nc3ccc4c(c3)CN(C)CC4)n2)s1` [GSK1649598], the “%Inh” value came to 93.2%.

As for `COc1cccc(C2=C(Nc3cccc(Cl)c3)C(=O)NC2=O)c1` [SB-341556], the “%Inh” value worked out at 18%.

Regarding `Cl.Cl.NC[C@H](CC1CCCCC1)NC(=O)c1ccc(-c2ccnc3[nH]ccc23)s1` [GSK1581428], the “%Inh” value is reported as 7%.

As to `Cn1ccc2ncnc(Oc3ccc(NC(=O)Nc4cc(C(C)(C)C)on4)c(Cl)c3)c21`, the “%Inh” value came out at 71%.

The next assay relates to EPHA2. The settings on record: concentration: 1 μM,replicates: in singlicate; n = 1.
In the case of `CS(=O)c1ccc(-c2coc3ccc(-c4n[nH]c(=O)o4)cc23)cc1` (centres unmarked), the “%Inh” value came out at 0%.

For the compound `Cc1ccc(Nc2ccnc(Nc3ccc4c(c3)CS(=O)(=O)C4)n2)cc1O.Cl` [GW579362], the “%Inh” value amounted to 83%.

For the compound `CS(=O)(=O)Nc1ccc(-c2ccnc3[nH]ccc23)cc1` [GSK993273], the “%Inh” value amounted to 0%.

Take `COc1cc(Nc2nccc(N3CCC(NC(=O)c4cccc(C#N)c4)C3)n2)cc(OC)c1OC` (centres unmarked) [GSK1379751]: the “%Inh” value is listed as 2%.

As for `O=c1[nH]cc(-c2ccc(O)cc2)c2sc(-c3ccncc3)cc12` [GSK1033723], the “%Inh” value came out at 10%.

With `COc1cccc(CNC(=O)NC2CCN(c3ccnc(Nc4cc(OC)c(OC)c(OC)c4)n3)C2)c1` (centres unmarked) [GSK1379765], the “%Inh” value was determined as 30%.

On to `O=C1NCCc2[nH]c(-c3ccncc3)cc21`, for which the “%Inh” value worked out at 0%.

Regarding `O=C(Nc1ccc(Oc2ccc3nc(NC(=O)C4CC4)cn3n2)c(F)c1)c1cccn(-c2ccccc2)c1=O`, the “%Inh” value was 74%.

As for `COC(=O)c1cccc(NC(=O)NC2CCN(c3ccnc(NCc4ccc(F)cc4)n3)CC2)c1` [GSK1379860], the “%Inh” value was 10%.

As for `Nc1nccc(-c2ccc3c(N)n[nH]c3c2)n1` [GSK1034945], the “%Inh” value is given as 0%.

On to `CC(C(=O)NC1CCN(c2ccnc(Nc3ccc(F)cc3)n2)C1)c1ccc(Cl)cc1` (centres unmarked) [GSK1379713], for which the “%Inh” value came to 14%.

For the compound `Cc1ccc(C(=O)Nc2ccc(Oc3ccc4nc(NC(=O)C5CC5)cn4c3)c(F)c2)c(=O)n1-c1ccccc1`, the “%Inh” value was found to be 98.5%.

As to `OCCn1cc(-c2cnc3nnn(Cc4ccc5ncccc5c4)c3n2)cn1`, the “%Inh” value is listed as 0%.

Regarding `CN1CCN(CCNc2nc3cc(Oc4ccc(NC(=O)Nc5cc(C(F)(F)F)ccc5F)cc4)ccc3[nH]2)CC1.Cl.Cl` [GW768504], the “%Inh” value is listed as 4%.

For the compound `CCn1c(-c2nonc2N)nc2cncc(CNC3CCNCC3)c21.Cl` [SB-747651], the “%Inh” value was 0%.

On to `FC(F)(F)c1cc(Br)cc(Nc2nccc(-c3cnn4ncccc34)n2)c1` [GW810578], for which the “%Inh” value is 0%.

For the compound `Cn1ccc2ncnc(Oc3ccc(NC(=O)Nc4cncc(C(F)(F)F)c4)c(Cl)c3)c21`, the “%Inh” value is 81%.

Turning to `O=C(Nc1n[nH]c2cc(-c3ccco3)ccc12)C1CC1` [SB-737447], the “%Inh” value was 10%.

For the compound `CN(c1ccc2c(c1)nc(NCc1ccc(F)cc1)n2C)c1ccnc(Nc2ccc(CS(C)(=O)=O)cc2)n1.Cl` [GW813244], the “%Inh” value worked out at 12%.

In the case of `COc1cccc(OC)c1C(=O)Nc1cccc(-c2nn3ccccc3c2-c2ccnc(Nc3cccc(F)c3)n2)c1` [GSK361065], the “%Inh” value is 11%.

For `CCN1CCN(CCCC(=O)Nc2n[nH]c3nc(-c4ccc(O)cc4)c(Br)cc23)CC1` [SB-731579], the “%Inh” value was 0%.

Regarding `Cn1cc(-c2cccc3c(N)c(C(N)=O)nnc23)cn1`, the “%Inh” value is on record as 0%.

Take `O=C(Nc1cccc(C(F)(F)F)c1)c1cccc(Oc2ccc3nccn3n2)c1`: the “%Inh” value stood at 42%.

On to `Cn1ccc2ncnc(Oc3ccc(NC(=O)Nc4cnn(C(C)(C)C)c4)c(Cl)c3)c21`, for which the “%Inh” value amounted to 22%.

On to `COc1ccc(Nc2nccc(N3CCC(NC(=O)c4cccc(C#N)c4)C3)n2)cc1` (centres unmarked) [GSK1379730], for which the “%Inh” value amounted to 0%.

As for `CC(C)S(=O)(=O)N1CCN(Cc2ccc3c(c2)nc(NC(=O)c2ccsc2)n3C[C@H](O)c2ccccc2)CC1` [GW635815], the “%Inh” value worked out at 0%.

As for `Cn1ccc2ncnc(Oc3ccc(NC(=O)Nc4cccc(C(F)(F)F)c4)c(F)c3)c21`, the “%Inh” value is recorded as 94.6%.

With `Cc1ccc2c(-c3ccnc(Nc4ccc(C(F)(F)F)cc4)n3)cnn2n1` [GW819776], the “%Inh” value was determined as 0%.

With `c1ccc(Oc2ccc(Nc3ccnc4ccc(-c5ccccn5)cc34)cc2)cc1` [GW407034], the “%Inh” value is 13%.

Turning to `COc1cc2ncn(-c3cc(OCC4CCCCC4)c(C(N)=O)s3)c2cc1OC` [GSK204559], the “%Inh” value stood at 4%.

Take `Cl.Nc1n[nH]c2cc(-c3ccccn3)ccc12` [GSK2189892]: the “%Inh” value stood at 23%.

`CNC(=O)c1ccccc1Nc1nc(Nc2cccc(CS(C)(=O)=O)c2)ncc1C.O=CO` [GSK1520489]: the “%Inh” value is 99.1%.

As for `CN1CCN(CCCNc2nccc(-c3c(-c4ccc(F)cc4)nn4cc(C(N)=O)ccc34)n2)CC1` [GW622475], the “%Inh” value is listed as 28%.

Take `CC(C)c1nc(-c2cccc(NS(=O)(=O)c3ccccc3)c2)c(-c2ccnc(Nc3ccc4c(c3)CN(C)CC4)n2)s1` [GSK1649598]: the “%Inh” value is recorded as 33%.

Turning to `COc1cccc(C2=C(Nc3cccc(Cl)c3)C(=O)NC2=O)c1` [SB-341556], the “%Inh” value amounted to 19%.

As for `Cl.Cl.NC[C@H](CC1CCCCC1)NC(=O)c1ccc(-c2ccnc3[nH]ccc23)s1` [GSK1581428], the “%Inh” value was 0%.

For the compound `Cn1ccc2ncnc(Oc3ccc(NC(=O)Nc4cc(C(C)(C)C)on4)c(Cl)c3)c21`, the “%Inh” value came out at 85%.

Source of the values: article PMC5540273 (PLoS ONE, 2017).
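Also: KINOMEscan kinase panel screen.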
